Measured values reported in PubChem BioAssay AID2061323 (National Center for Advancing Translational Sciences (NCATS), 2025).
Records with an inconclusive call do not appear. Calls of active or inactive are those of the source. The call rests on the fitted dose curve; in most records, active means well fitted inhibition curve with a large enough effect; inconclusive means small, poorly fitted or top-dose-only effect; inactive means flat fitted curve, though single readings scatter.

test: Identification of antibody-drug conjugate (ADC) payloads which are substrates of ATP-binding cassette drug efflux transporters: ABCG2-HEK293-R5 cell line; settings: ABCG2-HEK293-R5 viability, CellTiter-Glo ATP luminescence, 48 h
Text: Antibody-drug conjugates (ADCs) feature an antibody recognizing a specific protein joined to a potent toxic payload. Numerous antibody-drug conjugates have received FDA approval; however, clinical resistance arises. Resistance mechanisms include decreased expression or mutation of the antibody target, impaired payload release, or increased expression of ATP-binding cassette (ABC) efflux transporters associated with multidrug resistance. We therefore sought to characterize the interaction of ABC multidrug transporters with ADC payloads. We performed a high-throughput screen with 27 common ADC payloads using cells lines expressing ABC transporters P-glycoprotein (P-gp, encoded by ABCB1) or ABCG2 (encoded by ABCG2). Confirmatory assays were also performed using cells transfected to express P-gp, ABCG2, or MRP1 (encoded by ABCC1). Several commonly used ADC payloads were substrates of P-gp, including calicheamicin gamma1, monomethyl auristatin E, DM1, and DM4. All the pyrrolobenzodiazepines tested - SJG136, SGD-1882, SG2057, and SG3199 - were substrates of P-gp, ABCG2, and MRP1. […] These findings highlight the risk of transporter-mediated resistance with certain ADC payloads and underscore the importance of selecting payloads that evade ABC transporter recognition in future ADC development.
HEK-293 cells were transfected with empty vector (pcDNA) or vector containing the human ABCB1 (MDR-19), ABCG2 (R-5), or ABCC1 gene (MRP1) and were maintained in EMEM with 2 mg/mL G418 added to maintain transporter expression. The HeLa derivative KB-3-1 and the P-gp overexpressing KB-8-5-11 subline were maintained in DMEM; KB-8-5-11 additionally received 100 ng/mL colchicine. H460 parental cells were obtained from the Division of Cancer Treatment and Diagnosis Tumor Repository, National Cancer Institute at Frederick, MD and were cultured in RPMI. The ABCG2 expressing subline H460 MX20 was generated by selecting H460 cells in 20 nM mitoxantrone. Media in all cases was supplemented with 10% FBS and 1% penicillin-streptomycin. We explored 27 common ADC payloads, in two orthogonal, paired cell line sets-a drug selected and transfected set for each transporter--to identify substrates of the ABC transporters P-gp and ABCG2. Compounds were sourced from Levena Biopharma (San Diego, CA), Selleck Chem (Houston, TX), ChemieTek (Indianapolis, IN), or Microsource Discovery Systems (Gaylordsville, CT). Screening was performed as previously described. Briefly, cells were plated at a density of 500 cells/well in 1536 well plates with compounds added using a 1536-head pin tool (Kalypsys, San Diego CA). Cells were incubated with cytotoxic drugs and processed with CellTiter Glo reagent (Promega, Madison, WI) to determine viability after 48 hours. […]

SMILES	Potency
COc1cc2cc(C(=O)N3C[C@@H](CCl)c4c3cc(O)c3ccccc43)[nH]c2c(OC)c1OC	21.2 nM (active)
COc1cc2cc(c1Cl)N(C)C(=O)C[C@H](OC(=O)[C@H](C)N(C)C(=O)CCC(C)(C)S)[C@]1(C)OC1[C@H](C)C1C[C@@](O)(NC(=O)O1)[C@H](OC)/C=C/C=C(\C)C2 (some centres undefined)	2.4 nM (active)
CC[C@H](C)[C@@H]([C@@H](CC(=O)N1CCC[C@H]1[C@H](OC)[C@@H](C)C(=O)N[C@H](C)[C@@H](O)c1ccccc1)OC)N(C)C(=O)[C@@H](NC(=O)[C@H](C(C)C)N(C)C)C(C)C	8.4 nM (active)
CC[C@@]1(O)C(=O)OCc2c1cc1n(c2=O)Cc2cc3ccccc3nc2-1	13.4 nM (active)
